Results taken from ChEMBL document CHEMBL4888484, “Replenishing the malaria drug discovery pipeline: Screening and hit evaluation of the MMV Hit Generation Library 1 (HGL1) against asexual blood stage Plasmodium falciparum ,using a nano luciferase reporter read-out” (2022).
In all, about 4,800 compounds went through this assay and about 420 (8.8%) showed an effect of 50% or more. This is one part of a sample in which strong results are shown more often than they occur.

Test system: Plasmodium falciparum
Assay: Confirmatory screen in NF54 nanoGlo assay, in single point, at 2uM, 72h
Type: functional, Erythrocyte
Details: timepoint 72 hour

| Compound | % Inhibition [%] |
| --- | --- |
| COC(=O)c1c(NC(C)=O)c2cc(NC3CCOCC3)cnc2n1CCc1ccc(OC)cc1 | 70 |
| c1cc([C@@H]2CCCCN2c2nc(C3CC3)ns2)n[nH]1 | 2 |
| Cc1c(-c2ccc(F)cc2)[nH]c2ccc(CNc3nccc(N(C)C)n3)cc12 | 29 |
| O=C1NCCCc2nn(Cc3cc(F)ccc3Br)cc21 | -12 |
| Cc1nc(C(=O)Nc2[nH]c(=O)ncc2F)c(-c2ccccc2)o1 | 85 |
| Cc1ccc2c(c1)ncc1c(-c3ccccc3)nn(-c3ccc(F)cc3)c12 | -5 |
| Cc1noc2nc(C3CC3)cc(C(=O)N3CCC[C@H](C)CC3)c12 | -11 |
| CCNc1nc(C)cc(Nc2ccc(NC(=O)c3cc(C)ccc3C)cc2)n1 | 98 |
| O=C(Nc1nn(Cc2ccccc2)cc1Cl)c1cc(-c2ccc(OC(F)F)cc2)[nH]n1 | 4 |
| COc1ccc(-c2nccn3cc(C(=O)NCCN(C)C4CCCCC4)nc23)cc1 | 6 |
| O=C(Nc1onc2c1CCC2)c1ccc2ccccc2c1 | 45 |
| O=C(Cc1ccc(Cl)cn1)Nc1ccnn1[C@H]1CCCc2ccccc21 | -10 |
| COc1ccc2ccccc2c1C(=O)Nc1ccc(N2CCN(C)CC2)c(Cl)c1 | 5 |
| C[C@@H](CCc1ccccc1)NC(=O)c1cnn2c3c(cnc12)CCCC3 | -8 |
| COc1cccc(CNC(=O)c2sc(Nc3ccc(C)cc3C)nc2C)c1 | -13 |
| CC(C)(C)CCS(=O)(=O)N1CCC[C@H]1C1CCCCC1 | 0 |
| CCn1cc(Br)c(=O)c(NC(=O)[C@H]2CCCOC2)c1 | -7 |
| CCCc1noc([C@H](C)OC(=O)c2cc[nH]n2)n1 | -7 |
| Cc1ccc(NC(=O)c2c(C)nc3sc(C(=O)NCc4ccccc4)c(N)c3c2-c2ccccc2Cl)c(C)c1 | 77 |
| CCOC[C@@H](O)CN(Cc1c(-c2ccccc2)noc1N1CCC(C)CC1)CC1CC1 | -7 |
| CC1(C)Oc2ccc(S(=O)(=O)NC3CCCCC3)cc2NC1=O | -8 |
| CC1(C)Oc2cc(S(=O)(=O)NC3CCCCC3)ccc2NC1=O | -14 |

| Compound | % Inhibition [%] |
| --- | --- |
| Cc1ccc(NC(=O)NC(=O)Cn2ccc(=O)c3sccc32)cc1C | 0 |
| COc1ccccc1N1CCN(C(=O)c2nnn(-c3ccccc3Cl)c2-c2cccnc2)CC1 | -2 |
| Clc1ccc(C[n+]2ccc(-c3nc4ccccc4o3)cc2)c(Cl)c1 | 58 |
| COc1cc(OC)cc(C2(O)CCN(C(=O)CCc3ccccc3F)CC2)c1 | -10 |
| COC(=O)Nc1nc(-c2ccccc2)c(-c2nc3ccccc3c(=O)n2-c2ccc(OC)cc2)s1 | 5 |
| Cc1ccc([C@H]2C=NN(c3ccc(Br)cc3)C2=O)cc1 | 20 |
| CC(C)c1cc(=O)[nH]c(-n2nc(C3CC3)cc2NC(=O)c2ccc(F)cc2)n1 | 93 |
| Fc1ccc(Nc2nc3c(s2)CCCC3)cc1 | -17 |
| Cc1ccc(C(=O)Nc2ccc(N3CCN(c4c(F)c(F)c(F)c(F)c4F)CC3)cc2)c(Cl)c1 | 10 |
| COCCOc1ccc2c(n1)CCN(C(=O)c1ccc(OC)c(OC)c1)C2 | -12 |
| Cn1cccc1CNCc1ccncc1 | 0 |
| CCCn1c(C)ccc(-c2noc(CCCC(=O)N3CCOCC3)n2)c1=O | -3 |
| CCc1cc(C(=O)N[C@@H](C)c2ccccc2)c2c(C3CC3)nn(Cc3ccccc3)c2n1 | -6 |
| COc1ccc(CNC(=O)Nc2ccc3c(c2)N(C(=O)c2ccccc2)CCC3)cc1OC | 25 |
| O=C(Cc1ccc(F)cc1F)N1CCc2[nH]nc(C(=O)N3CCN(c4ccccc4)CC3)c2C1 | 3 |
| O=C(c1sc2ccccc2c1Cl)n1nnc2ccccc21 | -8 |
| C[C@H](NC(=O)c1nnn(C)c1C(F)(F)F)c1cscn1 | 7 |
| CN1CCN(C(=O)[C@@H]2Cc3ccccc32)CC1 | 2 |
| COc1cc(=O)[nH]cc1Br | -3 |
| CCn1nccc1C(=O)N1CC[C@H](CC(=O)NCc2ccncc2)C1 | -6 |
| CC(C)(C)OC(=O)NCc1ccccc1O | 1 |
| CCN1CCC(NC(=O)CCc2c[nH]c3ccccc23)CC1 | 4 |

| Compound | % Inhibition [%] |
| --- | --- |
| CN(C(=O)C(C)(C)Nc1ncc(C(F)(F)F)cc1Cl)c1ccc(Cl)cc1 | 35 |
| c1ccc(CCNc2nc(-c3ccccn3)cs2)cc1 | 12 |
| CCCc1cc(-c2nc(-c3ccc(-n4nc(C)cc4N)cc3)no2)n(C)n1 | 48 |
| Cc1nc([C@H](C)NC(=O)c2ccc(S(C)(=O)=O)cc2)cs1 | 3 |
| COc1ccc(-n2ncc3c(NCCNC(=O)c4ccccc4Cl)nc(C)nc32)cc1 | -12 |
| COc1cc(OC)c(NC(=O)COc2ccccc2-c2nc3ccccc3s2)cc1Cl | 0 |
| Cc1c(NC(=O)c2n[nH]cc2Cl)c(=O)n(-c2ccccc2)n1C | -13 |
| Cn1nnc(Cn2nnc(-c3ccccc3)n2)n1 | -11 |
| O=C(Nc1nc2ccc(F)cc2s1)c1cccc2c(Br)cccc12 | -1 |
| O=C(Nc1[nH]c(=O)ncc1F)c1cc(F)c(F)cc1Br | 95 |
| Cc1ccc(Cc2nn3c(C4CCN(S(C)(=O)=O)CC4)nnc3s2)cc1C | -8 |
| CCC(CC)C(=O)Nc1cc(C2CC2)nn1-c1nc(-c2ccccc2)cc(=O)[nH]1 | 50 |
| CCc1n[nH]c(=O)c(C(=O)Nc2cnc3[nH]nc(C)c3c2)c1CC | -1 |
| O=C(NCCc1cc(F)cc(F)c1)C1CC2CCC1C2 (stereo unspecified) | 0 |
| CCN1CCN(c2cccc(NC(=O)c3cc(F)cc4c(=O)c5cc(F)ccc5[nH]c34)c2)CC1 | 97 |
| Cc1ncccc1C(=O)NCCc1csc(-c2ccccc2)n1 | -11 |
| CC(=O)N1CCCN(S(=O)(=O)Cc2ccccc2Cl)CCNC(=O)[C@@H]2CCC[C@@H]21 | 0 |
| Cc1ncoc1C(=O)N1CC(F)(F)C[C@H]1Cn1cc(C(=O)N2CCOCC2)nn1 | -1 |
| C[C@H]1CN(Cc2cc3c(cc2Br)OCO3)CCN1S(C)(=O)=O | -2 |
| COc1ccc(CCc2nnc3n2CCOC3)cc1 | -4 |
| O=C(Nc1nncs1)NC(C1CC1)C1CC1 | 0 |
| COc1ccc(OC)c(NC(=O)Cn2cnc3nc(N4CCOCC4)ncc3c2=O)c1 | 8 |

| Compound | % Inhibition [%] |
| --- | --- |
| COc1ccc(CNCCC2C(C)CN(C)C(C)C2Cc2ccccc2)cc1 (stereo unspecified) | 59 |
| Cc1ccc(O)c(CNCC2(c3ccccc3Cl)CCOCC2)n1 | 99 |
| Cc1cccc(C(=O)Nc2ccc(N3CCCCCC3)cc2C(=O)O)c1 | -10 |
| Cc1ccc(S(=O)(=O)NCC2(CNS(=O)(=O)c3ccc(C)cc3)CN(S(=O)(=O)c3ccc(C)cc3)C2)cc1 | 7 |
| COc1ccc(OCC(=O)Nc2ccc(N3CCn4c(nc5ccccc54)C3)cc2Cl)cc1 | -8 |
| Cc1[nH]ccc(=O)c1Cc1c(Cl)cccc1Cl | -16 |
| CC(C)n1ccc(CN2CCC[C@H](c3cc(C(F)(F)F)[nH]n3)C2)n1 | -9 |
| O=C(Nc1ccc(N2CCn3c(nc4ccccc43)C2)cc1)c1ccc(F)cc1 | 9 |
| CC(=O)N1CCC(Nc2ccc3c(c2)CCC(=O)N3)CC1 | -17 |
| Cc1noc(C)c1CN1CCCN(C(=O)c2n[nH]c3ccccc23)CC1 | 0 |
| Cc1nc(N2CCC(c3nc(-c4ccccc4)no3)CC2)c2c(C)noc2n1 | 54 |
| Cc1ccc(S(=O)(=O)Nc2cc3nc4ccccc4nc3n2CCc2ccccc2)cc1 | 100 |
| O=C(c1nc(-c2cccs2)cs1)N1CCN(c2ccccc2)CC1 | -15 |
| COc1ccc(S(=O)(=O)Nc2c(C)ccc3nsnc23)cc1OC | 4 |
| CCS(=O)(=O)C1CN(C(=O)c2ccnn2C2CCCC2)C1 | -7 |
| CCOCCCNC/C=C/c1ccccc1 | -5 |
| Cc1cc(C)n(S(=O)(=O)c2ccc3c(c2)OCCO3)n1 | -3 |
| Cc1nccc(N(C)C2CC(Oc3ccccc3)C2(C)C)n1 (stereo unspecified) | -5 |
| CCC1(CC)CN(C(=O)c2ccn(C)c(=O)c2)c2ccccc21 | 2 |
| O=C(c1ccc(O)cc1)C1CCN(C[C@H](O)C(F)(F)F)CC1 | 5 |
| C[C@@H](C(=O)Nc1cccc2ccccc12)c1ccc(-c2ccccc2)c(F)c1 | -11 |
| c1cc(-c2nc3cc4ccccc4cc3[nH]2)nc(-c2nc3cc4ccccc4cc3[nH]2)c1 | 99 |

| Compound | % Inhibition [%] |
| --- | --- |
| COC1CCCCC1NC(=O)c1ccc(-c2noc(C(F)(F)F)n2)cc1 (stereo unspecified) | -1 |
| Nc1cc(Br)c(C(F)(F)F)cc1NC(=O)C(F)(F)F | -11 |
| Clc1cccc(CNCCCNc2ccncc2)c1Cl | 71 |
| COc1ccccc1CN(C(=O)c1ccc(C)cc1)c1ccc(CC(=O)NCCN2CCCCC2)cc1 | 39 |
| O=S(=O)(Cc1cc(Cl)cc(Cl)c1)NCCCCn1ccnc1 | -6 |
| COc1ccc(NC(=O)Cn2c(C(F)(F)F)nc3cc4c(cc32)OCCCO4)cc1 | 4 |
| NS(=O)(=O)c1ccc(-c2noc(C3(c4cccc(F)c4)CCC3)n2)cc1 | -9 |
| C[C@H]1CCc2c(cnc3c(C(=O)NC4CC4)cnn23)C1 | -8 |
| O=C(c1cncc(Br)c1)N1CC[C@H](c2nc(C3CCOCC3)no2)C1 | -2 |
| O=C(CCCc1ccccc1)Nc1cc(C2CC2)nn1-c1nc(-c2ccccc2)cc(=O)[nH]1 | 48 |
| Cc1cccc(C(=O)ON2C(=O)CCC2=O)c1 | -11 |
| Cc1nnc2ccc(S(=O)(=O)N(Cc3ccccc3F)c3cc(F)cc(F)c3)cn12 | -5 |
| COc1cccc(Oc2nc(N3CCN(C)CC3)nc3c2CN(C(=O)Nc2ccccc2)CC3)c1 | 5 |
| CCN(CC(=O)Nc1ccccc1OC)C(=O)c1ccc(S(=O)(=O)N2CCOCC2)cc1 | 10 |
| CC[C@@H](CO)NCc1cccc(OC)c1OCC(=O)NC(C)(C)C | -8 |
| Cc1cc(C)n(C(=O)CNC(=O)c2ccccn2)n1 | 2 |
| Cn1cc(-c2noc(Cc3c(F)cccc3Cl)n2)ccc1=O | -1 |
| Cc1ccc(S(=O)(=O)Nc2ccccc2-c2nnc(-c3c(NS(=O)(=O)c4ccc(C)cc4)ccc4ccccc34)o2)cc1 | -14 |
